A number with no mark means an inactive call. Results filed as inconclusive are left out. Active and inactive are the calls of the source. Unless noted, the call rests on the fitted dose curve.

Experiment [1] can be described thus: qHTS assay to identify small molecule antagonists of the sonic hedgehog signaling (Shh) pathway (AID 1259369). Further: nearly all actives have a fitted effect of over 45% in size. Further: potency means the concentration at half of the fitted maximal effect. Put shortly:
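Conditioned medium drives Shh signalling in 3T3Gli1-Luc cells; compounds in DMSO co-applied, 24hr at 37 C, then luciferase luminescence.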

The target in experiment [2] is Estrogen receptor beta (Homo sapiens) (UniProt Q92731). The experiment can be described thus: qHTS assay to identify small molecule agonists of the estrogen receptor beta (ER-beta) signaling pathway (AID 1259377; active means well fitted activation curve with a large enough effect in the signal ratio in the repeat runs, not every such curve was filed as active; the % refers to the signal ratio). Put shortly: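 HEK293T ER-beta-UAS-bla; 2% charcoal-stripped FBS; cells pre-incubated 6 hr, compound 16 hr, 37C/5% CO2; LiveBLAzer B/G FRET substrate 2 h RT; fluorescence intensity read.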
Sequence of Estrogen receptor beta (Homo sapiens) (Q92731 whole entry, looked up): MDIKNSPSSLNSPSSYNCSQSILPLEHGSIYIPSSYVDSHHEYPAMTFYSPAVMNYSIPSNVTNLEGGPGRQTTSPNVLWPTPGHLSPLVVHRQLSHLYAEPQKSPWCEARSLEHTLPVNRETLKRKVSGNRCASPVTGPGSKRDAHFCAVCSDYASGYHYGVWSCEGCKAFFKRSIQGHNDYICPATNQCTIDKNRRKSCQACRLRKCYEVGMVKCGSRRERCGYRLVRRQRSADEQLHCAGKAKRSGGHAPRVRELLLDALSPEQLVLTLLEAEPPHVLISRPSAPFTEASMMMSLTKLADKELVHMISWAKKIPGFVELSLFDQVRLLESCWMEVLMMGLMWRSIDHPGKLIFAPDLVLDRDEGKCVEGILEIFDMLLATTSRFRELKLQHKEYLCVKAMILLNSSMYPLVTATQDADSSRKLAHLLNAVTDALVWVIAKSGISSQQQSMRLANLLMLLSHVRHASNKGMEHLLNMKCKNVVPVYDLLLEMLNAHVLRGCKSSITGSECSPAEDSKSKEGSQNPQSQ
A general note: In qHTS, concentration-response curves come from the screen itself.

The target is the same in experiment [3]. In words: qHTS assay to identify small molecule antagonists of the estrogen receptor beta (ER-beta) signaling pathway (AID 1259378; active means well fitted inhibition curve with a large enough effect in the signal ratio in the repeat runs, not every such curve was filed as active; the % refers to the signal ratio). The method, boiled down:
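Antagonist mode: compounds added to beta-lactamase reporter HEK293T ER-beta-UAS cells stimulated with E2 (1nM final), 16 hr at 37C. LiveBLAzer B/G FRET substrate, 2 hours room temperature, fluorescence read-out.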

The nature of experiment [4]: qHTS assay to identify small molecule agonists of the androgen receptor (AR) signaling pathway in the presence of an antagonist - cell viability counter screen (AID 1259379; active means well fitted curve in the direction sought with a large enough effect in the repeat runs; an effect the other way counts as inactive or inconclusive;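 further: MDA-kb2 human breast cancer cells carrying an MMTV luciferase reporter; series mostly up to about 92 µM; nearly all actives have a fitted effect of over 25% in size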). The method, boiled down: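 A CellTiter-Fluor read-out measured viability of MDA-kb2 reporter cells (MMTV promoter with AR and GR response elements). Treatment: nilutamide 3.0uM final with compounds at 15 concentrations, 16 hr, 37C, 0% CO2.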

Experiment [5] can be described thus: qHTS assay to identify small molecule agonists of the estrogen receptor beta (ER-beta) signaling pathway - cell viability counter screen (AID 1259380; active means well fitted curve in the direction sought with a large enough effect in the repeat runs; an effect the other way counts as inactive or inconclusive; further: nearly all actives have a fitted effect of over 30% in size; further: potency means the concentration at half of the fitted maximal effect). The method, boiled down:
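Cells used were ER-beta-UAS-bla HEK293T in medium with 2% charcoal-stripped FBS. They were treated for 16 hr at 37C. Viability came from CellTiter-Glo luminescence.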

A short description of experiment [6]: qHTS assay to identify small molecule agonists or antagonists of the thyroid stimulating hormone receptor (TSHR) signaling pathway - wild type cell line counter screen (AID 1259384). The method, boiled down:
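Counter screen in untransfected Hek293: compounds (15-point titration, triplicate) plus phosphodiesterase inhibitor Ro20-1724 added after 18 h plating; 30 min RT. Intracellular cAMP via competitive d2/cryptate immunoassay, 1 h incubation.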

The target of experiment [7] is Thyrotropin receptor (Homo sapiens) (UniProt P16473). In words: qHTS assay to identify small molecule antagonists of the thyroid stimulating hormone receptor (TSHR) signaling pathway (AID 1259385). Further: nearly all actives have a fitted effect of over 20% in size. The method, boiled down: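 Antagonist mode: compound-treated TSHR-expressing HEK293 cells were stimulated with 1.5 ng/mL TSH (final) in presence of Ro20-1724 for 30 min at RT. HTRF cAMP detection after 1 h; each compound tested at 15 concentrations, triplicate.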
Sequence of Thyrotropin receptor (Homo sapiens) (P16473 whole entry, looked up): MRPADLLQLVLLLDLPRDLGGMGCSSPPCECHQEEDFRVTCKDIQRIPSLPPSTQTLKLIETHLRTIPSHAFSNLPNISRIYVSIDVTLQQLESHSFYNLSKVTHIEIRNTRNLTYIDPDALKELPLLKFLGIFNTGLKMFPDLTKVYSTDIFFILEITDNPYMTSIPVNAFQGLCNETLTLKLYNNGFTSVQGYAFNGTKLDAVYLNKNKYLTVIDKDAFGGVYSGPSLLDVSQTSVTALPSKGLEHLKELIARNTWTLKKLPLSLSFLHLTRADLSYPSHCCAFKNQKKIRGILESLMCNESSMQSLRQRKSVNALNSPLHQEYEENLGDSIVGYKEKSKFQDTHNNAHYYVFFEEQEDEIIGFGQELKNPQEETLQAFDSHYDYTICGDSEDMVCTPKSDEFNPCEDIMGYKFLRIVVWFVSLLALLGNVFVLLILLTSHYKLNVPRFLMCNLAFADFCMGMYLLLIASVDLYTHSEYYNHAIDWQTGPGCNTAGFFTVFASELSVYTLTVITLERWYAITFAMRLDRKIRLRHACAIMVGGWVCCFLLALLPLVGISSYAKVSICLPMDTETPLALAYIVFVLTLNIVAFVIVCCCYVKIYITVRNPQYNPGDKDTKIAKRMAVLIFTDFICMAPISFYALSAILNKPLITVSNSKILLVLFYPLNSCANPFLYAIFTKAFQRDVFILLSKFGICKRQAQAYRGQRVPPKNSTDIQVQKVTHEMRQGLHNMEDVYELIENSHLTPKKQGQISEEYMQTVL

The target in experiment [8] is Progesterone receptor (Homo sapiens) (UniProt P06401). The experiment can be described thus: qHTS assay to identify small molecule agonists of the progesterone receptor (PR) signaling pathway (AID 1346784). Further: nearly all actives have a fitted effect of over 30% in size. The method, boiled down: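 Beta-lactamase reporter read-out: after 16 hr compound treatment at 37C and a further 2 hr at room temperature with LiveBLAzer B/G FRET substrate, fluorescence was measured in PR-UAS-bla HEK 293T cells grown in 2% charcoal-stripped serum.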
Sequence of Progesterone receptor (Homo sapiens) (P06401 whole entry, looked up): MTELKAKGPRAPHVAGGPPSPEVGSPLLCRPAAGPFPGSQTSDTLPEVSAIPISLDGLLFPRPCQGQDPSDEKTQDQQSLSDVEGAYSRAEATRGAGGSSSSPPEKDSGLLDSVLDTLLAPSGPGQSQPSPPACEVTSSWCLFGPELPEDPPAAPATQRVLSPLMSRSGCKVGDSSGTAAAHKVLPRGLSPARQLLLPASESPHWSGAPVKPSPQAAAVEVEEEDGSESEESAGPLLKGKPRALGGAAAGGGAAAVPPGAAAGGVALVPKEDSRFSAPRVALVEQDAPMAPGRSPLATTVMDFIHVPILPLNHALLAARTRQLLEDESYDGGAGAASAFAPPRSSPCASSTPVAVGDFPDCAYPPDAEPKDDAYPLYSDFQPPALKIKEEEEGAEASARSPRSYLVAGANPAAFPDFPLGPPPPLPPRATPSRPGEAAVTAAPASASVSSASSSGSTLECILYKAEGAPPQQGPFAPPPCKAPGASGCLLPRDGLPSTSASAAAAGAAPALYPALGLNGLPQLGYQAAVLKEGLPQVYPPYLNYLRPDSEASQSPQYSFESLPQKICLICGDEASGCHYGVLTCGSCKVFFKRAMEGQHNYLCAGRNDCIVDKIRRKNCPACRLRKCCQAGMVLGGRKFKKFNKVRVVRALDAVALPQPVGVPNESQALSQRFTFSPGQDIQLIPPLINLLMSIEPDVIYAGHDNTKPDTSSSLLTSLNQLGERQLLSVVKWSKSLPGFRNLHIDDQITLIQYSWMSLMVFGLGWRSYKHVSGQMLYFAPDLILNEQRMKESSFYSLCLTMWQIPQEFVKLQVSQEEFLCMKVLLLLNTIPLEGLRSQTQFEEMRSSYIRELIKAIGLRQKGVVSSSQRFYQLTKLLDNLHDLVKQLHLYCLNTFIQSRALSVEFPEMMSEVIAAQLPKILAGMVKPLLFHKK

For experiment [9] the target is unchanged. In words: qHTS assay to identify small molecule antagonists of the progesterone receptor (PR) signaling pathway (AID 1346795; active means well fitted inhibition curve with a large enough effect in the signal ratio in the repeat runs, not every such curve was filed as active; the % refers to the signal ratio). The method, boiled down: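 Read-out is fluorescence from the LiveBLAzer B/G FRET substrate, cleaved by a UAS-controlled beta-lactamase in PR-UAS-bla HEK293T cells after 16 hr exposure to compound plus 1 nM promegestone (final), followed by 2 hr at room temperature.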

Experiment [10] can be described thus: qHTS assay to identify small molecule antagonists of the progesterone receptor (PR) signaling pathway - cell viability counter screen (AID 1346798; active means well fitted curve in the direction sought with a large enough effect in the repeat runs; an effect the other way counts as inactive or inconclusive; further: series mostly up to about 92 µM; nearly all actives have a fitted effect of over 50% in size). Put shortly: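 HEK293T PR-UAS-bla, 2% charcoal-stripped FBS; 4 hr pre-plate; cpd + R5020, 16 h 37C; LiveBLAzer read first; then CellTiter-Glo 30 min RT, luminescence.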
Experiment [11] can be described thus: qHTS assay to identify small molecule agonists of the progesterone receptor (PR) signaling pathway - cell viability counter screen (AID 1346799). Further: nearly all actives have a fitted effect of over 45% in size. The method, boiled down:
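Luminescence from CellTiter-Glo, added after the beta-lactamase FRET read in the same wells, gave cytotoxicity in PR-UAS-bla HEK293T cells treated with compounds for 16 hr at 37C.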

A short description of experiment [12]: qHTS assay to identify small molecule agonists of the TGF-beta/Smad signaling pathway - cell viability counter screen (AID 1346829; active means well fitted curve in the direction sought with a large enough effect in the repeat runs; an effect the other way counts as inactive or inconclusive; further: top concentration of the series differs between compounds; nearly all actives have a fitted effect of over 45% in size). The method, boiled down: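 SBE-bla HEK 293T cells plated overnight, compound exposure 5 hr at 37 C. Viability read in the same wells by CellTiter-Glo luminescence after 30 min at room temperature, following the beta-lactamase read.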

The nature of experiment [13]: qHTS assay to identify small molecule agonists of the TGF-beta/Smad signaling pathway (AID 1346859; active means well fitted activation curve with a large enough effect in the signal ratio in the repeat runs, not every such curve was filed as active; the % refers to the signal ratio; further: series mostly up to about 77 µM). Put shortly:
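SBE-bla HEK 293T, 4,000 cells/well, plated o/n; cpd in DMSO, 5 hr, 37 C/5% CO2; B/G FRET substrate 2 hr RT; ex 405, em 460/530 nm.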

For experiment [14], the target named is Thyrotropin-releasing hormone receptor (Homo sapiens) (UniProt P34981). In words: qHTS assay to identify small molecule antagonists of the thyrotropin-releasing hormone receptor (TRHR) signaling pathway (AID 1346877; active means well fitted inhibition curve with a large enough effect in the repeat runs, not every such curve was filed as active; further: series mostly up to about 51 µM). The method, boiled down: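 Screening used HEK293 cells engineered with TRHR, with a brief 5 min room-temperature compound exposure preceding addition of TRH to 1 nM. The read-out was kinetic calcium-dye fluorescence, concentration-response from 15 doses in triplicate.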
Sequence of Thyrotropin-releasing hormone receptor (Homo sapiens) (P34981 whole entry, looked up): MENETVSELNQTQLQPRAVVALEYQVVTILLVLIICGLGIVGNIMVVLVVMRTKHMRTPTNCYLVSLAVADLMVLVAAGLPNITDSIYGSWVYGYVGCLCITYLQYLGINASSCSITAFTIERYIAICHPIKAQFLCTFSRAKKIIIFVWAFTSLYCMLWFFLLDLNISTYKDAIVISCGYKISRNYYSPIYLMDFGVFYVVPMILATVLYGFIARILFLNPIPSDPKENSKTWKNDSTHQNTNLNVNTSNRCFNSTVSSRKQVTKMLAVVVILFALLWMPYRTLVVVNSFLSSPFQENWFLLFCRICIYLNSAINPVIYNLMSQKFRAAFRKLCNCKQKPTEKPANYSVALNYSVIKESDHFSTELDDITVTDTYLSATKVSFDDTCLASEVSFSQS

The target is the same in experiment [15]. The experiment can be described thus: qHTS assay to identify small molecule agonists of the thyrotropin-releasing hormone receptor (TRHR) signaling pathway (AID 1346891). Further: series mostly up to about 58 µM. The method, boiled down: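 Intracellular calcium rise, read as fluorescence every second for 3 min, served as the agonist signal in dye-loaded HEK293 cells expressing TRHR; each compound ran at 15 concentrations in triplicate.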

The target of experiment [16] is Androgen receptor (Homo sapiens) (UniProt P10275). The experiment can be described thus: qHTS assay to identify small molecule agonists of the androgen receptor (AR) signaling pathway in the presence of an antagonist (AID 1259381). Further: nearly all actives have a fitted effect of over 15% in size. The method, boiled down: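 Using human MDA-kb2 cells with an MMTV promoter–luciferase construct (AR and GR response elements), agonist activity is scored under 3.0uM nilutamide (final) co-treatment; 16hr incubation, 37C, luminescence readout via ONE-Glo.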
Sequence of Androgen receptor (Homo sapiens) (P10275 whole entry, looked up): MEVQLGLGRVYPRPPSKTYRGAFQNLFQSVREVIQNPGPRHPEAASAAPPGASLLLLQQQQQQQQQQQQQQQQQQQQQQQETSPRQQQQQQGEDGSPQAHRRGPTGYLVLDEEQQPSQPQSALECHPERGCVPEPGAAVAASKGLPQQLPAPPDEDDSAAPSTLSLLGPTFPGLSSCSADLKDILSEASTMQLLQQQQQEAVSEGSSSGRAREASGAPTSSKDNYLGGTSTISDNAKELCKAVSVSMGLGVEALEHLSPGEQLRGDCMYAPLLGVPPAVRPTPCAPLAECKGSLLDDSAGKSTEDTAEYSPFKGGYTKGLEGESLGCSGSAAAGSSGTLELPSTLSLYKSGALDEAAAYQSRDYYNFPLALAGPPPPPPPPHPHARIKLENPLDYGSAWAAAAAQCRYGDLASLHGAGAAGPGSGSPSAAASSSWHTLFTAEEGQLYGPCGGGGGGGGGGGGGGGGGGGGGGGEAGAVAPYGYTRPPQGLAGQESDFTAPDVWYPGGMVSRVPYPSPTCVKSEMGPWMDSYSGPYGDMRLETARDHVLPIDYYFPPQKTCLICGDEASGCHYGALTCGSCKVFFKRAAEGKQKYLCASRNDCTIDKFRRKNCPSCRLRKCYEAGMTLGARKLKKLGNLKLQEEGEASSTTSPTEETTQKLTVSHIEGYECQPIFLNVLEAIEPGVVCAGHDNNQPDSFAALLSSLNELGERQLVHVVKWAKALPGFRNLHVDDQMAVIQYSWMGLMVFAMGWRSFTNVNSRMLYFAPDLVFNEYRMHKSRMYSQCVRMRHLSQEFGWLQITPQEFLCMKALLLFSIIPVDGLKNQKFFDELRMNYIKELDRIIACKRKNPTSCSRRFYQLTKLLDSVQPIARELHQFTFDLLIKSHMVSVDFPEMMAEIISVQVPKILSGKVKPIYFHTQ

Experiment [17] is described as follows: qHTS assay to identify small molecule antagonists of the estrogen receptor beta (ER-beta) signaling pathway - cell viability counter screen (AID 1259382; active means well fitted curve in the direction sought with a large enough effect in the repeat runs; an effect the other way counts as inactive or inconclusive; further: series mostly up to about 92 µM; nearly all actives have a fitted effect of over 55% in size). Put shortly:
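Agonist-stimulated (1nM E2) ER-beta-UAS-bla HEK293T cells are incubated with library compounds for 16 hr at 37C. Cell viability is then assessed in the reporter-assay wells by adding CellTiter-Glo and reading luminescence after 30 min.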

Experiment [18] addresses Estrogen receptor (Homo sapiens) (UniProt P03372). The experiment can be described thus: qHTS assay to identify small molecule agonists of the estrogen receptor alpha (ER-alpha) signaling pathway in the presence of an antagonist (AID 1259383). Further: top concentration of the series differs between compounds; nearly all actives have a fitted effect of over 15% in size. Put shortly: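 Using VM7Luc4E2 cells seeded 24hr before treatment, antagonist ICI-182,780 (10.0nM final) was added, followed by compounds at 15 concentrations. Plates incubated 22hr; ONE-Glo luminescence quantified reporter activity.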

Experiment [19] is described as follows: qHTS assay to identify small molecule agonists of the estrogen receptor alpha (ER-alpha) signaling pathway in the presence of an antagonist - cell viability counter screen (AID 1259386; active means well fitted curve in the direction sought with a large enough effect in the repeat runs; an effect the other way counts as inactive or inconclusive;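 further: series mostly up to about 92 µM; cells exposed to compounds for 22 h at 37 °C before the viability read; nearly all actives have a fitted effect of over 30% in size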). Put shortly:
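ICI-182,780 at 10.0nM final accompanies the compound titration (15 concentrations, 22hr, 37C) on VM7Luc4E2 cells. The CellTiter-Fluor fluorescence readout runs in the same wells as the luciferase assay.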

The nature of experiment [20]: qHTS assay to identify small molecule antagonists of the TGF-beta/Smad signaling pathway - cell viability counter screen (AID 1346824; active means well fitted curve in the direction sought with a large enough effect in the repeat runs; an effect the other way counts as inactive or inconclusive; further: nearly all actives have a fitted effect of over 50% in size). Put shortly:
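Cytotoxicity counter-screen run in the same wells as the beta-lactamase Smad reporter read: CellTiter-Glo luminescence after 30 min at room temperature. HEK 293T SBE-bla cells had 5 hr compound exposure at 37 C with TGF-beta1 (0.25 ng/mL stock).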

Sequence of Estrogen receptor (Homo sapiens) (P03372 whole entry, looked up): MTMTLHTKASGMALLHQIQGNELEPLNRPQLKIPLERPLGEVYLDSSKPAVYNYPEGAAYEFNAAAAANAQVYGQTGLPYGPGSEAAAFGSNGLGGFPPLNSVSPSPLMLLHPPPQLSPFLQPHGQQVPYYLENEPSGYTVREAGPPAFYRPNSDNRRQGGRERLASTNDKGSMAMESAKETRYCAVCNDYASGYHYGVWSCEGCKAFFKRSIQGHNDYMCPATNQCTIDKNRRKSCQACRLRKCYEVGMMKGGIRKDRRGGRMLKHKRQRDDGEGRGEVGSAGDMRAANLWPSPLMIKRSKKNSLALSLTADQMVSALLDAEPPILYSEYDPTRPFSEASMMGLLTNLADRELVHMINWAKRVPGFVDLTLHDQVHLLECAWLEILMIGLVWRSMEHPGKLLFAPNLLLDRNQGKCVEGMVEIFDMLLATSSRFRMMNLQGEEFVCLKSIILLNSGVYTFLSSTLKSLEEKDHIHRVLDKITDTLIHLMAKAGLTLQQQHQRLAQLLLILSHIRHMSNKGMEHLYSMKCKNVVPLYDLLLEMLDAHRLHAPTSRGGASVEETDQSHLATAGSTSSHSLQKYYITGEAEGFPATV

Consider `Cc1ccc(C)o1`, for which the Potency result in experiment [1], in experiment [2], in [3], in experiment [4], in experiment [5] and in [6] was “inactive” each time. In addition, the Potency entry in [7], in experiment [9], in [10], in experiment [11], in [12] and in experiment [15] was “inactive” throughout. For the same compound, the result in experiment [8], in [13] and in experiment [14] was inactive.
`CCN(CC)CCOC(=O)C1(c2ccccc2)CCCC1`: the Potency entry in experiment [1], in experiment [2], in experiment [3], in experiment [5], in experiment [16] and in experiment [17] was “inactive” each time. In addition, the Potency result in experiment [18], in experiment [6], in [7], in experiment [19], in [9] and in experiment [10] was “inactive” each time. Also, the Potency entry in experiment [11], in experiment [20], in experiment [12] and in experiment [15] was “inactive” each time. Also, the call in [8] and in experiment [13] was inactive.
Regarding `CCN(CC)CCNC(C(=O)OCCC(C)C)c1ccccc1` (centres undefined), the Potency result in experiment [1], in [2], in [3], in experiment [4], in [17] and in experiment [18] was “inactive” throughout. The Potency result in experiment [6], in experiment [7], in experiment [19], in experiment [9], in [10] and in [20] was “inactive” in each case. For the same compound, the Potency result in experiment [12] and in experiment [15] was “inactive” throughout. In addition, the call in experiment [8], in [13] and in experiment [14] was inactive.
For `CCOc1nc2cccc(C(=O)O)c2n1Cc1ccc(-c2ccccc2-c2nn[nH]n2)cc1`, the Potency result in experiment [1], in experiment [2], in experiment [3], in [4], in experiment [16] and in experiment [17] was “inactive” in each case. In addition, the Potency entry in [18], in [6], in experiment [7], in [9], in experiment [11] and in experiment [20] was “inactive” in each case. The Potency entry in experiment [12] was “inactive”. Besides, the compound was called inactive in experiment [8] and in [13].
As for `CN1CCC(=C2c3ccccc3C=Cc3ccccc32)CC1`, the Potency in experiment [1] was 335 nM (active); in experiment [5], 26.6 µM (active). Further, the Potency entry in experiment [2], in experiment [3], in experiment [4], in [18], in experiment [6] and in [7] was “inactive” in each case. Moreover, the Potency entry in experiment [19], in [9], in experiment [11], in experiment [20] and in experiment [12] was “inactive” throughout. For the same compound, the compound was classed as inactive in experiment [8] and in [13].
Consider `CC1=CC(=O)/C(=C(/C)O)C(=O)O1`, for which the Potency entry in experiment [1], in [2], in experiment [3], in [5], in experiment [17] and in [18] was “inactive” each time. The Potency result in [6], in experiment [7], in experiment [19], in experiment [9], in [10] and in [11] was “inactive” in each case. For the same compound, the Potency entry in experiment [12] and in [15] was “inactive” each time. For the same compound, the compound was called inactive in [8], in experiment [13] and in experiment [14].
Take `Cn1c(NCCN(CCO)CCCc2ccc([N+](=O)[O-])cc2)cc(=O)n(C)c1=O`: the Potency result in [1], in experiment [2], in experiment [3], in experiment [5], in experiment [17] and in [6] was “inactive” each time. For the same compound, the Potency entry in experiment [7], in [19], in experiment [10], in [11], in experiment [12] and in experiment [15] was “inactive” each time. Further, the outcome in experiment [13] and in experiment [14] was inactive.
Regarding `O=[N+]([O-])c1cccc(Cl)c1Cl`, the Potency result in experiment [1], in [2], in experiment [3], in experiment [4], in [5] and in experiment [18] was “inactive” in each case. The Potency result in [6], in experiment [7], in experiment [19], in experiment [9], in experiment [10] and in [11] was “inactive” throughout. The Potency result in experiment [20], in experiment [12] and in experiment [15] was “inactive” each time. The compound was classed as inactive in experiment [8], in [13] and in [14].

The values above are taken from PubChem BioAssay (Tox21).
